Read-outs that look alike come from different tables or passages of the source.
Experiments:
Set-up in all cases: species or system human, MV4-11 + K-562 + COLO205 + SK-N-BE2 + OVCAR-8
ACVR1B = conditions: read-out: apparent Kd, n = 1
ADRBK1 = conditions: read-out: apparent Kd; compound concentrations: 100 nM and 1000 nM (sheet 'Samples'), CATDS: 5.42741985746545E-2; n = 1
AKT1 = conditions: read-out: apparent Kd; compound concentrations: 100 nM and 1000 nM (sheet 'Samples'), CATDS: 5.4273018110040303E-2; n = 1
AKT2 = conditions: read-out: apparent Kd; compound concentrations: 100 nM and 1000 nM (sheet 'Samples'), CATDS: 6.3448544870815707E-2; n = 1
CDK17 = conditions: read-out: apparent Kd; compound concentrations: 100 nM and 1000 nM (sheet 'Samples'), CATDS: 4.6046417847887898E-2; n = 1
CDK6 = conditions: read-out: apparent Kd; compound concentrations: 100 nM and 1000 nM (sheet 'Samples'), CATDS: 4.5600576408269602E-2; n = 1
CSNK1A1 = conditions: read-out: apparent Kd; compound concentrations: 100 nM and 1000 nM (sheet 'Samples'), CATDS: 4.1256570238539701E-2; n = 1
LIMK1 = conditions: read-out: apparent Kd; compound concentrations: 100 nM and 1000 nM (sheet 'Samples'), CATDS: 4.6691533927662399E-2; n = 1
MAP2K1 = conditions: read-out: apparent Kd; compound concentrations: 100 nM and 1000 nM (sheet 'Samples'), CATDS: 5.0029485958775197E-2; n = 1
MAP2K2 = conditions: read-out: apparent Kd; compound concentrations: 100 nM and 1000 nM (sheet 'Samples'), CATDS: 5.0543278096989601E-2; n = 1
NCL = conditions: read-out: apparent Kd; compound concentrations: 100 nM and 1000 nM (sheet 'Samples'), CATDS: 4.2837987158590003E-2; n = 1
NQO1 = conditions: read-out: apparent Kd; compound concentrations: 100 nM and 1000 nM (sheet 'Samples'), CATDS: 5.1571181916601101E-2; n = 1
PHKG2 = conditions: read-out: apparent Kd; compound concentrations: 100 nM and 1000 nM (sheet 'Samples'), CATDS: 4.0833835587176903E-2; n = 1
PIM2 = conditions: read-out: apparent Kd; compound concentrations: 100 nM and 1000 nM (sheet 'Samples'), CATDS: 5.4197855398822901E-2; n = 1
PIP4K2C = conditions: read-out: apparent Kd; compound concentrations: 100 nM and 1000 nM (sheet 'Samples'), CATDS: 6.0471713091723403E-2; n = 1
PRKAG1 = conditions: read-out: apparent Kd; compound concentrations: 100 nM and 1000 nM (sheet 'Samples'), CATDS: 6.5107573303195193E-2; n = 1
PYGL = conditions: read-out: apparent Kd; compound concentrations: 100 nM and 1000 nM (sheet 'Samples'), CATDS: 4.9538207783530498E-2; n = 1
VDAC3 = conditions: read-out: apparent Kd; compound concentrations: 100 nM and 1000 nM (sheet 'Samples'), CATDS: 4.4574473592348701E-2; n = 1
YES1 = conditions: read-out: apparent Kd; compound concentrations: 100 nM and 1000 nM (sheet 'Samples'), CATDS: 6.4280508089749694E-2; n = 1
ZAK = conditions: read-out: apparent Kd; compound concentrations: 100 nM and 1000 nM (sheet 'Samples'), CATDS: 3.9848277554837802E-2; n = 1
CIT = conditions: read-out: apparent Kd, n = 1
CSNK1D = conditions: read-out: apparent Kd, n = 1
CSNK1E = conditions: read-out: apparent Kd; compound concentrations:100 nM and 1000 nM (sheet 'Samples'); n = 1
MAP4K2 = conditions: read-out: apparent Kd; compound concentrations:100 nM and 1000 nM (sheet 'Samples'); n = 1
MAPK14 = conditions: read-out: apparent Kd, n = 1
PKN3 = conditions: read-out: apparent Kd, n = 1
PRKD2 = conditions: read-out: apparent Kd; compound concentrations:100 nM and 1000 nM (sheet 'Samples'); n = 1
PRKD3 = conditions: read-out: apparent Kd; compound concentrations:100 nM and 1000 nM (sheet 'Samples'); n = 1
RIPK2 = conditions: read-out: apparent Kd; compound concentrations:100 nM and 1000 nM (sheet 'Samples'); n = 1
TESK2 = conditions: read-out: apparent Kd; compound concentrations:100 nM and 1000 nM (sheet 'Samples'); n = 1
TGFBR2 = conditions: read-out: apparent Kd; compound concentrations:100 nM and 1000 nM (sheet 'Samples'); n = 1
GRK6 = conditions: read-out: apparent Kd; compound concentrations: 100 nM and 1000 nM (sheet 'Samples'), CATDS: 0.11057023586935499; n = 1
MAPKAPK2 = conditions: read-out: apparent Kd; compound concentrations: 100 nM and 1000 nM (sheet 'Samples'), CATDS: 0.164691534232419; n = 1
BRAF = conditions: read-out: apparent Kd; compound concentrations: 100 nM and 1000 nM (sheet 'Samples'), CATDS: 0.43506507859715299; n = 1
CDC42BPG = conditions: read-out: apparent Kd; compound concentrations: 100 nM and 1000 nM (sheet 'Samples'), CATDS: 0.27820560825635698; n = 1
[1] = compound concentrations:100 nM and 1000 nM (sheet 'Samples')

Cc1nnc(-c2ccc(C)c(-c3ccc(C(=O)Nc4cccc(C#N)c4)cc3)c2)o1 [GW607117X]
potency estimated from few doses (ACVR1B; compound concentrations: 100 nM and 1000 nM (sheet 'Samples'), CATDS: 5.7242163764382799E-2): 1170 nM
potency estimated from few doses (ADRBK1): 1290 nM
potency estimated from few doses (AKT1): 1290 nM
potency estimated from few doses (AKT2): 976 nM
potency estimated from few doses (CDK17): 1810 nM
potency estimated from few doses (CDK6): 1850 nM
potency estimated from few doses (CSNK1A1): 2360 nM
potency estimated from few doses (LIMK1): 1750 nM
potency estimated from few doses (MAP2K1): 1510 nM
potency estimated from few doses (MAP2K2): 1480 nM
potency estimated from few doses (NCL): 2140 nM
potency estimated from few doses (NQO1): 1420 nM
potency estimated from few doses (PHKG2): 2420 nM
potency estimated from few doses (PIM2): 1290 nM
potency estimated from few doses (PIP4K2C): 1060 nM
potency estimated from few doses (PRKAG1): 935 nM
potency estimated from few doses (PYGL): 1550 nM
potency estimated from few doses (VDAC3): 1950 nM
potency estimated from few doses (YES1): 955 nM
potency estimated from few doses (ZAK): 2580 nM

Cc1cccc(-c2nc(Nc3ccncc3)c3ccccc3n2)n1 [GW855857X]
potency estimated from few doses (ACVR1B; [1]): 0.502 nM
potency estimated from few doses (CIT; [1]): 1120 nM
potency estimated from few doses (CSNK1D; [1]): 897 nM
potency estimated from few doses (CSNK1E): 1190 nM
potency estimated from few doses (MAP4K2): 1630 nM
potency estimated from few doses (MAPK14; [1]): 1470 nM
potency estimated from few doses (PKN3; [1]): 75.5 nM
potency estimated from few doses (PRKD2): 3.39 nM
potency estimated from few doses (PRKD3): 6.73 nM
potency estimated from few doses (RIPK2): 590 nM
potency estimated from few doses (TESK2): 1340 nM
potency estimated from few doses (TGFBR2): 855 nM

CSc1cccc2c(-c3ccncn3)c(-c3ccc(F)cc3)nn12 [GW514786X]
potency estimated from few doses (ACVR1B; compound concentrations: 100 nM and 1000 nM (sheet 'Samples'), CATDS: 0.17509937322487801): 801 nM
potency estimated from few doses (CIT; compound concentrations: 100 nM and 1000 nM (sheet 'Samples'), CATDS: 0.11106465565946499): 2190 nM
potency estimated from few doses (CSNK1D; compound concentrations: 100 nM and 1000 nM (sheet 'Samples'), CATDS: 0.131295791130774): 1420 nM
potency estimated from few doses (GRK6): 2220 nM
potency estimated from few doses (MAPK14; compound concentrations: 100 nM and 1000 nM (sheet 'Samples'), CATDS: 0.16800162105717001): 863 nM
potency estimated from few doses (MAPKAPK2): 895 nM
potency estimated from few doses (PKN3; compound concentrations: 100 nM and 1000 nM (sheet 'Samples'), CATDS: 0.17855560727929401): 774 nM

CN(C)CCOc1ccc(-c2cc(-c3ccc4c(c3)CCC4=NO)c(-c3ccncc3)o2)cc1.Cl [SB-682330-A]
potency estimated from few doses (ACVR1B; compound concentrations: 100 nM and 1000 nM (sheet 'Samples'), CATDS: 0.32185082744978499): 1130 nM
potency estimated from few doses (BRAF): 644 nM
potency estimated from few doses (CDC42BPG): 1600 nM
